Laboratory results taken from ChEMBL document CHEMBL1157539, “Thousands of chemical starting points for antimalarial lead identification” (Nature, 2010).

System: HepG2
Test: GSK_TCMDC: Percent inhibition of human HepG2 cell line. Test compounds present at 10uM.
Format: functional

`CCNc1cc(C(=O)N[C@@H](Cc2ccoc2)[C@H](O)CNC(C)CCCC(C)C)cc(N2CCCCS2(=O)=O)c1.Cl` (stereo not given in full) and `CCNc1cc(C(=O)N[C@@H](Cc2ccccc2)[C@H](O)CN[C@@H]2CCc3ccccc32)cc(N2CCCC2=O)c1` are the same in Inhibition: 0% for the first, 0% for the second.

Going from `O=C(Nc1ccc(Cl)cc1)Nc1ccc(OCC(O)CN2CCCCC2)cc1` (stereo not given) to `Cl.N=C(N)Nc1ccc(NC(=O)Nc2ccc(NC(=N)N)cc2)cc1`, the Inhibition falls from 18% to 0%.

Compared with `CN(C)c1ccc(CN2CCC(NC(=O)c3ccc(-c4ccccc4F)s3)CC2)cc1.O=C(O)C(F)(F)F`, `O=C(O)C(F)(F)F.OCC1CCN(Cc2ccc(-c3ccc(-c4nc5cc(F)ccc5[nH]4)cc3)cc2)CC1` is lower in Inhibition: 41% for the first, 17% for the second.

Compared with `CC1CN(CCCn2c3ccccc3c3ccc(C(=O)CCCN(C)C)cc32)CC(C)N1.Cl` (stereo not given), `CC(C)CC(C)NC(=O)C1Cc2c([nH]c3ccc(F)cc23)C2(CCN(Cc3ccccc3)CC2)N1` (stereo not given) is lower in Inhibition: 26% for the first, 18% for the second.

Compared with `CCCNCc1ccc(-c2ccc(CN(CC3CCCO3)C(=O)COc3ccccc3Cl)cc2)nc1.O=C(O)C(F)(F)F` (stereo not given), `Cc1cc(N[C@@H](Cc2ccccc2)C(=O)NC2CCCC2)nc(NCCc2ccc(F)cc2)n1.O=C(O)C(F)(F)F` is higher in Inhibition: 5% for the first, 21% for the second.

Going from `COc1ccc(NC(=O)Nc2ccc(-c3ccccc3)cc2)cc1Cn1nc(Cl)c(N2CCCNCC2)cc1=O.O=C(O)C(F)(F)F` to `O=C(Nc1ccc2c(c1)CCN(C1CCC1)CC2)c1cn(-c2ccccc2)nc1-c1ccccc1.O=C(O)C(F)(F)F`, the Inhibition rises from 18% to 38%.

`COc1ccccc1Cn1ccnc1SCC(=O)Nc1cccc(C(F)(F)F)c1` and `O=C(CSc1ccccn1)Nc1c(F)cccc1F` are the same in Inhibition: 0% for the first, 0% for the second.

Compared with `CCCC(=O)Nc1ccc(OCCCN(Cc2ccccc2OC(F)(F)F)c2ccc(C#N)c(C(F)(F)F)c2)cc1`, `NC1CCN(c2nc(NCCCc3ccc(O)cc3)nc(NCc3cccc4ccccc34)n2)CC1.O=C(O)C(F)(F)F` is higher in Inhibition: 0% for the first, 12% for the second.

Compared with `CCCC(C)C(=O)N1CCOC(COCc2cccc(C(F)(F)F)c2)(c2ccc(Cl)cc2)C1` (stereo not given), `CCCC(C)NC(=O)[C@H](CC1CCCCC1)NC(=O)c1ccc(O)c(-c2cccc(C(F)(F)F)c2)c1` (stereo not given in full) is lower in Inhibition: 2% for the first, 0% for the second.

Going from `O=c1nc(C=Cc2ccc(Br)cc2)oc2ccccc12` to `O=C(c1ccc2ccccc2n1)N1CCCc2cc(Br)ccc21`, the Inhibition rises from 0% to 19%.

Going from `Cl.Oc1ccc(CCCc2cc(Oc3c(I)cc(CCc4ncc[nH]4)cc3I)ccc2O)cc1` to `Cl.Oc1ccc2c(CNCCc3ccccc3)c(O)ccc2c1CNCCc1ccccc1`, the Inhibition falls from 26% to 24%.

Going from `Cl.Nc1cc(C(F)(F)F)ccc1Cl` to `Cc1cc(F)ccc1N(c1nc(-c2cc(Cl)ccc2Cl)cs1)C1CCNC1.O=C(O)C(F)(F)F` (stereo not given), the Inhibition rises from 8% to 19%.

First: NS(=O)(=O)c1ccccc1Nc1nc(Nc2ccc(N3CCOCC3)cc2)nc2c1CCC2.O=CO
Second: c1cn(-c2ccc(CNc3nccc(Nc4ccc(OCCN5CCOCC5)cc4)n3)cc2)cn1
The Inhibition of the first is higher: 21% for the first, 2% for the second.

Compared with `CCC(COCc1ccc(Cl)cc1)N(C)CCN(C)C(CC)COCc1ccc(Cl)cc1.Cl` (stereo not given), `CCCCc1cc(NCc2ccncc2)nc(Nc2ccc(C)cc2)n1` is lower in Inhibition: 89% for the first, 7% for the second.

First: COc1ccc2nccc(NC(=O)C3CCC(NCc4ccc5c(c4)NC(=O)CS5)CC3)c2c1 (stereo not given)
Second: COc1cc(F)c2ncc(Cl)c(C(O)CN3CCC(NC(=O)c4ccc5c(c4)NC(=O)CS5)CC3)c2c1.Cl (stereo not given)
The Inhibition of the first is lower: 0% for the first, 15% for the second.

First: COc1ccc2c(=O)c3ccc(OC)cc3[nH]c2c1
Second: COc1cc(NC(=O)c2cc3c(C)nn(-c4cccc(C(F)(F)F)c4)c3s2)cc(OC)c1OC
The Inhibition of the first is higher: 12% for the first, 0% for the second.

First: Cc1nc2ccccc2c(=O)n1NCc1ccc(Cl)c(Cl)c1
Second: COc1ccccc1-c1sccc1C(=O)NC1(c2cc(Cl)cc(Cl)c2)CCCC1
The Inhibition of the first is higher: 12% for the first, 0% for the second.

Going from `COC1(C)Oc2ccc3cccc([N+](=O)[O-])c3c2C1=O` (stereo not given) to `COc1ccccc1-c1[nH]c2ccccc2c1CN1CCC(c2c(C)cccc2C)CC1`, the Inhibition rises from 3% to 49%.

First: CC(C)NC(=N)NN=Cc1ccc(Cl)c(Cl)c1
Second: C=C(F)c1sc(CNCCCNc2nc3ccccc3[nH]2)c(C)c1Br
The Inhibition of the first is lower: 0% for the first, 15% for the second.

Compared with `O=C(O)C(F)(F)F.Oc1ccc(CCNc2nc(NCCCOc3cccc(CN4CCCCC4)c3Cl)nc(N3CCNCC3)n2)cc1`, `CC(c1cccc(Nc2nccc(-c3c(-c4cccc(NC(=O)c5c(F)cccc5F)c4)nn4ncccc34)n2)c1)S(C)(=O)=O` (stereo not given) is higher in Inhibition: 26% for the first, 79% for the second.
